Measured values taken from PubChem BioAssay (NCATS).
Results filed as inconclusive are left out. Calls of active or inactive are those of the source. Unless noted, calls follow the shape of the dose curve; as a rule, active = well fitted inhibition curve with a large enough effect; inconclusive = small, poorly fitted or top-dose-only effect; inactive = flat fitted curve, though single readings scatter.

What was measured:
[1] = S16 Schwann cell PMP22 intronic element beta-lactamase assay (AID 624044; calls by dose curve; also: nearly all actives have a fitted effect of over 15% in size); conditions: S16 rat Schwann cells, PMP22 element beta-lactamase FRET, 24 h; ratio activity, negative = inhibition: at 38.3 µM (top of the series)
Method in brief: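 Beta-lactamase reporter under a PMP22 intronic regulatory element in stable S16 rat Schwann cells; 24 h compound exposure. 460 nm blue signal normalized between DMSO (0%) and potassium clavulanate, with 535 nm FRET tracking viability; curves classed by r2 and response.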

AA1029 = experiment: qHTS profiling for inhibitors of Plasmodium falciparum proliferation (AID 504749); also: nearly all actives have a fitted effect of over 60% in size; conditions: P. falciparum in erythrocytes, SYBR Green DNA, 72 h; series mostly up to 28.7 µM
Method in brief: (§1)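 SYBR Green fluorescence of parasite DNA, read after lysis and overnight dark incubation, measured growth over 72 h in erythrocyte culture at 0.3% parasitemia and 2.5% hematocrit. Data normalised to DMSO and 0.29 uM artemisinin, with plate-drift correction.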

AS120 = experiment: as above; conditions: P. falciparum in erythrocytes, SYBR Green DNA, 72 h; series mostly up to 28.7 µM
Method in brief: as §1

ATS189 = experiment: as above; conditions: P. falciparum in erythrocytes, SYBR Green DNA, 72 h; series mostly up to 28.7 µM
Method in brief: as §1

C2A = experiment: as above; conditions: P. falciparum in erythrocytes, SYBR Green DNA, 72 h; series mostly up to 28.7 µM
Method in brief: as §1

CP194 = experiment: as above; conditions: P. falciparum in erythrocytes, SYBR Green DNA, 72 h; series mostly up to 28.7 µM
Method in brief: as §1

CP201 = experiment: as above; conditions: P. falciparum in erythrocytes, SYBR Green DNA, 72 h; series mostly up to 28.7 µM
Method in brief: as §1

CP203 = experiment: as above; conditions: P. falciparum in erythrocytes, SYBR Green DNA, 72 h; series mostly up to 28.7 µM
Method in brief: as §1

CP217 = experiment: as above; conditions: P. falciparum in erythrocytes, SYBR Green DNA, 72 h; series mostly up to 28.7 µM
Method in brief: as §1

CP237 = experiment: as above; conditions: P. falciparum in erythrocytes, SYBR Green DNA, 72 h; series mostly up to 28.7 µM
Method in brief: as §1

CP250 = experiment: as above; conditions: P. falciparum in erythrocytes, SYBR Green DNA, 72 h; series mostly up to 28.7 µM
Method in brief: as §1

CP256 = experiment: as above; conditions: P. falciparum in erythrocytes, SYBR Green DNA, 72 h; series mostly up to 28.7 µM
Method in brief: as §1

CP268 = experiment: as above; conditions: P. falciparum in erythrocytes, SYBR Green DNA, 72 h; series mostly up to 28.7 µM
Method in brief: as §1

CP297 = experiment: as above; conditions: P. falciparum in erythrocytes, SYBR Green DNA, 72 h; series mostly up to 28.7 µM
Method in brief: as §1

CP305 = experiment: as above; conditions: P. falciparum in erythrocytes, SYBR Green DNA, 72 h; series mostly up to 28.7 µM
Method in brief: as §1

CP325 = experiment: as above; conditions: P. falciparum in erythrocytes, SYBR Green DNA, 72 h; series mostly up to 28.7 µM
Method in brief: as §1

HB3 = experiment: as above; conditions: P. falciparum in erythrocytes, SYBR Green DNA, 72 h; series mostly up to 28.7 µM
Method in brief: as §1

PC15 = experiment: as above; conditions: P. falciparum in erythrocytes, SYBR Green DNA, 72 h; series mostly up to 28.7 µM
Method in brief: as §1

PC49 = experiment: as above; conditions: P. falciparum in erythrocytes, SYBR Green DNA, 72 h; series mostly up to 28.7 µM
Method in brief: as §1

TAB109 = experiment: as above; conditions: P. falciparum in erythrocytes, SYBR Green DNA, 72 h; series mostly up to 28.7 µM
Method in brief: as §1

Measured: Potency

O=C(O)C[CH2][Ge](=[O])[O][Ge](=[O])[CH2]CC(=O)O
inactive: all assays above

Cc1c(C)c2c(c(C)c1O)CCC(C)(CCCC(C)CCCC(C)CCCC(C)C)O2 (configuration not stated)
not listed: CP297
inactive: all other assays above

COC(=O)C1C2CC3c4[nH]c5cc(OC)ccc5c4CCN3CC2CC(OC)C1OC (configuration not stated)
inactive: all assays above

CC1CCC(O)C/C1=C\C=C1/CCCC2(C)C1CCC2C(C)/C=C/C(C)C(C)C (configuration not stated)
not listed: [1] | CP297
inactive: all other assays above

O=C1Oc2ccccc2C(=O)C1C(CC(O)c1ccc(-c2ccc(Br)cc2)cc1)c1ccccc1 (configuration not stated)
not listed: ATS189 | C2A | CP250 | CP256
inactive: all other assays above

C#C[C@@]1(O)CC[C@@H]2[C@H]3CCC4=C/C(=N\O)CC[C@H]4[C@@H]3CC[C@]21CC
not listed: CP194
inactive: all other assays above
